Assay outcomes (PubChem)
Only some compounds are listed: those with a hit (about 2% of all), similar ones and a draw of the others.
ADAM17 inh – ADAM17 inhibitors, primary screen, biochemical, QFRET; recombinant ADAM17, EDANS/DABCYL FRET peptide cleavage; 370,000 compounds, 0.83% hits; AID 720648, 2013; inhibition, % at 6.95 µM;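 active means inhibition above the mean of compounds lying between control limits plus 3 SD, set per campaign, cut at about 8.5% in these data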;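 further: 0% = DMSO-only wells as the low control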
GC-A act – GC-A stimulated cGMP production enhancers – HEK293 GC-A cells, cGMP TR-FRET, EC30 ANP, primary screen; AID 1671463, 2021; 0% at EC30 ANP, 100% saturating ANP; Atrial natriuretic peptide receptor 1 (Homo sapiens), P16066; activation, % at 10 µM; 370,000 compounds, 0.14% hits; in the data active means activation above about 40%
Target sequence (P16066 whole entry, looked up): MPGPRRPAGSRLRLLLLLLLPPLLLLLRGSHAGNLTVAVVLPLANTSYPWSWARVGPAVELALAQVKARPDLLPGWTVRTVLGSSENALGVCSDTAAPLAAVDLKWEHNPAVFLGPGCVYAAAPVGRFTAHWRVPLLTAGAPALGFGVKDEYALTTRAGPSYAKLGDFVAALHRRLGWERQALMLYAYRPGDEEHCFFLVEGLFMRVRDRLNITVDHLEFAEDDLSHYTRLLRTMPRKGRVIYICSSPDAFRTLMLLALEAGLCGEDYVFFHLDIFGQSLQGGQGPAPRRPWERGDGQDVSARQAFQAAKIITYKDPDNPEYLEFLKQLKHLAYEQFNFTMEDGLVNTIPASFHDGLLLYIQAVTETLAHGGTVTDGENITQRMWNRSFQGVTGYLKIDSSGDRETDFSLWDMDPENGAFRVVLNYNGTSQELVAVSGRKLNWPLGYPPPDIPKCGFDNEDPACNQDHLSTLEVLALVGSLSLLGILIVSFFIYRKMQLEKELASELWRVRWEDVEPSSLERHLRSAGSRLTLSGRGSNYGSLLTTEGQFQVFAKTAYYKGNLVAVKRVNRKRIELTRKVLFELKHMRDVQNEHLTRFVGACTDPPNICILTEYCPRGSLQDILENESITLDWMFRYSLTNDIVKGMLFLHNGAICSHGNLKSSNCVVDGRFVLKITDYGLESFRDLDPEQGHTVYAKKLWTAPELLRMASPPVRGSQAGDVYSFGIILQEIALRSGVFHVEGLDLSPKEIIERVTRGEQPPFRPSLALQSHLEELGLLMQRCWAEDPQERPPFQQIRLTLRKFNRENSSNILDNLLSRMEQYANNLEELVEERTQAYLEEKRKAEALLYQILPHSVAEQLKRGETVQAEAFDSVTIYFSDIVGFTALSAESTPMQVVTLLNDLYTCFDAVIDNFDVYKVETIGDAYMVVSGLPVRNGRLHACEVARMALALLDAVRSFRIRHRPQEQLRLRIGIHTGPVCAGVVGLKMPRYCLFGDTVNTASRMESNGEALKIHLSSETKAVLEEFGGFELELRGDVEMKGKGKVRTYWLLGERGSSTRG
ADAM10 inh – human ADAM10 inhibitors, primary screen, biochemical, QFRET, HTS; Disintegrin and metalloproteinase domain-containing protein 10 (Homo sapiens), O14672; recombinant ADAM10, EDANS/DABCYL FRET peptide cleavage, 3 h; inhibition, % at 7 µM; 370,000 compounds, 0.62% hits; AID 720582, 2013;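 active means inhibition above a per-campaign cutoff equal to the mean of compounds falling between control-based bounds plus 3 SD, cut at about 20% in these data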;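 further: 0% = DMSO wells while the 100% control is not disclosed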
GC-B act – human GC-B receptor activators, primary screen, HEK293 GC-B cells, cGMP TR-FRET, EC30 CNP; Atrial natriuretic peptide receptor 2 (Homo sapiens), P20594; 0% at EC30 CNP, 100% saturating CNP; activation, % at 10 µM; 370,000 compounds, 0.11% hits; AID 1920062, 2024;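 active means activation at 10 µM reaching about 35% in either raw or pattern-adjusted values, limit read from the data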
FAS TE block – FAS thioesterase domain inhibitors, primary screen, biochemical, fluorescence intensity, uHTS. 360,000 compounds, 0.67% hits. inhibition, % at 15 µM. recombinant FAS-TE, OMFH fluorogenic substrate, fluorescence endpoint. AID 602261, 2012. Fatty acid synthase (Homo sapiens), P49327;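 active means compounds whose normalised, plate-corrected inhibition of enzyme fluorescence in the single-dose primary screen is 50% or more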;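 further: 0% = DMSO with enzyme and 100% = substrate without enzyme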
ADAM10 ctr – ADAM10 inhibitors, counter-screen for ADAM17 exosite inhibitor project, biochemical, FRET, human ADAM10. shares compounds with ADAM17 inh. AID 743256, 2014. recombinant ADAM10, EDANS/DABCYL FRET peptide cleavage, 3 h. 2,900 compounds, 47% hits. inhibition, % at 6.95 µM;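 active means mean inhibition over the triplicate runs exceeds the activity threshold set in the earlier primary screen, cut at about 20% in these data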;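 further: 0% = DMSO wells and 100% = marimastat wells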
ADAM17 confirm – ADAM17 inhibitors, hit retest, confirmation, biochemical, QFRET peptide cleavage; shares compounds with ADAM17 inh; recombinant ADAM17, EDANS/DABCYL QFRET peptide cleavage; inhibition, % at 6.95 µM; 2,900 compounds, 65% hits; AID 743257, 2014;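 active means mean inhibition across replicates above the hit cutoff set in the primary screen, cut at about 8.5% in these data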;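 further: 0% = DMSO wells and 100% = marimastat wells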
* hit, by the source's call.

O=C(Nc1cccc(Oc2ccccc2)c1)C1Cc2c(-c3cccc(F)c3)ccnc2O1 (centres undefined) was read as ADAM17 inh 15*, GC-A act 1, ADAM10 inh 15, GC-B act 0, FAS TE block 27, ADAM10 ctr 15 and ADAM17 confirm 11*.
`Fc1cccc(CCN2C(=S)NC[C@@H]2Cc2ccccc2)c1` gave ADAM17 inh -1, GC-A act 0, ADAM10 inh 6, GC-B act 0 and FAS TE block 4.
`O=C(CSc1nc2ccccc2c(=O)n1CCCN1CCOCC1)Nc1cccc(S(=O)(=O)N2CCCCCC2)c1` gave ADAM17 inh 0, GC-A act -2, ADAM10 inh 9, GC-B act 2 and FAS TE block 8.
COc1ccc(-c2cc(C(=O)OC(C)C(=O)Nc3c(C)n(C)n(-c4ccccc4)c3=O)c3ccccc3n2)cc1 (centres undefined) was read as ADAM17 inh -16, GC-A act -1, ADAM10 inh -61, GC-B act -2 and FAS TE block -7.
CC(C)C[C@H]1CN([C@@H](Cc2ccc(O)cc2)CN2CCC[C@@H]2CN2C(=S)NC[C@@H]2Cc2ccccc2)C(=S)N1CCc1ccccc1 was read as ADAM17 inh 8.9*, GC-A act 32, ADAM10 inh 13, GC-B act -8, FAS TE block -127, ADAM10 ctr 34* and ADAM17 confirm 20*.
CCOc1ccc(CCNC(=O)CN2C(=O)c3cccnc3Oc3ccc(Cl)cc32)cc1 was read as ADAM17 inh 11*, GC-A act -2, ADAM10 inh 3, GC-B act -4, FAS TE block 11, ADAM10 ctr 21* and ADAM17 confirm 19*.
COc1ccc(-n2c(=S)[nH]c3cc(C(=O)Nc4ccccc4OC)ccc3c2=O)c(OC)c1 was read as ADAM17 inh 9.0*, GC-A act 0, ADAM10 inh 17, GC-B act -2, FAS TE block -14, ADAM10 ctr 28* and ADAM17 confirm 12*.
`CCN(CC)S(=O)(=O)c1cccc(C(=O)N[C@H](C(=O)OCC(=O)Nc2ccccc2)C(C)C)c1` gave ADAM17 inh 11*, GC-A act -2, ADAM10 inh -4, GC-B act 5, FAS TE block 10, ADAM10 ctr 5 and ADAM17 confirm 4.
`OCCCn1c(C2CCCN2c2nc(-c3ccc(Cl)cc3)cs2)nc2cc(Cl)c(Cl)cc21` (centres undefined) gave ADAM17 inh 9.1*, GC-A act -2, ADAM10 inh 19, GC-B act 4, FAS TE block 22, ADAM10 ctr 27* and ADAM17 confirm 12*.
`O=C(NC1CCCC1)C1CCN(S(=O)(=O)c2ccc3[nH]c(=O)oc3c2)CC1` gave ADAM17 inh -4, GC-A act 0, ADAM10 inh -7 and GC-B act 12.
Screening C/C(=N\N=C1\NC(=O)CS1)c1cccs1 returned ADAM17 inh 11*, GC-A act 0, ADAM10 inh 16, GC-B act 0, FAS TE block -6, ADAM10 ctr 9 and ADAM17 confirm 7.
`COC(=O)[C@]12C[C@H](CC(=O)N3CCCCC3)C(=O)N(Cc3ccc(Cl)cc3Cl)C1=C[C@H](COCc1ccccc1)O[C@@H]2C` gave ADAM17 inh -4, GC-A act -3, ADAM10 inh 4 and GC-B act -1.
For COc1ccc2c(c1)CCCN2C(=O)C1CCCN(S(=O)(=O)c2cccc3ccccc23)C1 (centres undefined) the results were ADAM17 inh 4, GC-A act -6, ADAM10 inh 12 and GC-B act -6.
Screening Cc1ccccc1NC(=O)c1[nH]cnc1C(=O)NN returned ADAM17 inh 13*, GC-A act 2, ADAM10 inh 7, GC-B act 2, FAS TE block 0, ADAM10 ctr -2 and ADAM17 confirm 0.
For COc1ccc(NC(=O)c2cc([N+](=O)[O-])ccc2N2CCCCC2)cc1OC the results were ADAM17 inh 2, GC-A act -1, ADAM10 inh -6, GC-B act 5 and FAS TE block 38.
Screening Cc1ccccc1N1CCN(CCCN2C(=O)CC(=C(c3ccccc3)c3ccccc3)C2=O)CC1 returned ADAM17 inh 2, GC-A act -3, ADAM10 inh 5, GC-B act -9 and FAS TE block 12.
Screening CCCc1cc(-c2[nH]ncc2-c2ccc3c(c2)OCCCO3)c(O)cc1OC returned ADAM17 inh 10*, GC-A act 1, ADAM10 inh 18, GC-B act -4, ADAM10 ctr 28* and ADAM17 confirm 13*.
Screening Cc1cccc(-c2nn(-c3ccccc3)cc2C(=O)Nc2cccc(S(=O)(=O)NC3=NCCC3)c2)c1 returned ADAM17 inh 3, GC-A act -1, ADAM10 inh 12, GC-B act -6 and FAS TE block 7.
For COCCCN1C(=O)[C@H](CC(=O)N2CCC(c3ccccc3)CC2)[C@]2(C(=O)OC)CCCCC=C12 the results were ADAM17 inh 4, GC-A act 0, ADAM10 inh 5 and GC-B act -1.
Screening O=S(=O)(c1ccccc1)N1CCC(n2cnc3ccccc32)CC1 returned ADAM17 inh 9.7*, GC-A act -5, ADAM10 inh 15, GC-B act 0, FAS TE block 4, ADAM10 ctr -3 and ADAM17 confirm -1.
`CCOc1cccc(-c2c(C(=O)N/N=C/c3ccc(C)s3)nnn2-c2nonc2N)c1` gave ADAM17 inh 9.7*, GC-A act -5, ADAM10 inh 13, GC-B act -2, FAS TE block 10, ADAM10 ctr -20 and ADAM17 confirm 3.
